What all share (experiment): DAPPL (digital affinity profiling via proximity ligation, sequencing); 10 mM Tris-HCl pH 7.5, 50 mM NaCl, 1 mM DTT, 4% glycerol, room temperature, 30 min; GST-TFs on glutathione beads, 16-mer random dsDNA library, 0.1% formaldehyde crosslink after washing; high values mean tight binding
The target of assay [1] is T1, FEV (Homo sapiens, UniProt Q99581 1-238).
T1 sequence: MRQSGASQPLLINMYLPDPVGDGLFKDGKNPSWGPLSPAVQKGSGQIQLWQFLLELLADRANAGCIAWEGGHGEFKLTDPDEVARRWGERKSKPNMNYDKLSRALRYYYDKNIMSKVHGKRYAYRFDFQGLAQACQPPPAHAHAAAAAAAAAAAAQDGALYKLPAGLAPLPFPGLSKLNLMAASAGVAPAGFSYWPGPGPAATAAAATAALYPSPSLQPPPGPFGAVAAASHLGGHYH
As to conditions: protein: recombinant; tags: N-terminal GST; dsDNA, one strand shown. The method, boiled down:
(§1)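 Beads coated with glutathione captured GST-fused human transcription factors that had been expressed in yeast, and the factors were then given DNA barcodes and pooled with a tag-only sample. The pools were incubated with 200 nmole of a random double-stranded 16-mer DNA library in Tris/NaCl/DTT/glycerol buffer for 30 min at room temperature, washed, crosslinked with 0.1% formaldehyde and proximity-ligated with BsaI/T4 ligase at 37 °C for 1 h. PCR amplification and Illumina NextSeq500 sequencing came last. Binding signal is each hexamer's read frequency for a factor divided by its frequency for the tag-only sample.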

In assay [2] the target is ETV5 (Homo sapiens, UniProt P41161 1-510). As to conditions: protein: recombinant; tags: N-terminal GST; dsDNA, one strand shown. The method, boiled down: as §1
Chain of ETV5 (P41161 whole entry): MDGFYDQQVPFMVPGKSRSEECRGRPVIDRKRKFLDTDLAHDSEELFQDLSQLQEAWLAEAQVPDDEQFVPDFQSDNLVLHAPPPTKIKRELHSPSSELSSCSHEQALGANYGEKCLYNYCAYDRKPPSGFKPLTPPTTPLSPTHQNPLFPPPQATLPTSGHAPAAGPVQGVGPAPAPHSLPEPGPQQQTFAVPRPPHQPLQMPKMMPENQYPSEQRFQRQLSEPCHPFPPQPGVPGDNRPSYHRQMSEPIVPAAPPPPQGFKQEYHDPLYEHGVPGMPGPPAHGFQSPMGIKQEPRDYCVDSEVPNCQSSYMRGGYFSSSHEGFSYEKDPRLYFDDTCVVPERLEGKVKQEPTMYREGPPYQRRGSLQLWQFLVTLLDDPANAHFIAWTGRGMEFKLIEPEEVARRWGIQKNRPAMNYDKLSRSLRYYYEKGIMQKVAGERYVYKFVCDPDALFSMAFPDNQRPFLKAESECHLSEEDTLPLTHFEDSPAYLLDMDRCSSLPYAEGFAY
Assay [3] has as its target HSF1 (Homo sapiens, UniProt Q00613 1-529). As to conditions: protein: recombinant; tags: N-terminal GST; chain copies: 3; dsDNA, one strand shown. The method, boiled down: as §1
Assay [4] addresses T2, SPIC (Homo sapiens, UniProt Q8N5J4 1-248).
T2 sequence: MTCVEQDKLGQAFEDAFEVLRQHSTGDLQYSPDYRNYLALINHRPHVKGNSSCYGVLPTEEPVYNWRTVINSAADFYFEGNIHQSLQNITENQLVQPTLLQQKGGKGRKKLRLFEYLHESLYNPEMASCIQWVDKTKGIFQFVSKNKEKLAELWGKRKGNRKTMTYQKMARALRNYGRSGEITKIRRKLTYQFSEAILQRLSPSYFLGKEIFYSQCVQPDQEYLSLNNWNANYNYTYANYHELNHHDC
To be noted: protein: recombinant; tags: N-terminal GST; dsDNA, one strand shown. The method, boiled down: as §1

In assay [5] the target is ELF4 (Homo sapiens, UniProt Q99607 1-663). To be noted: protein: recombinant; tags: N-terminal GST; dsDNA, one strand shown. The method, boiled down: as §1
Chain of ELF4 (Q99607 whole entry): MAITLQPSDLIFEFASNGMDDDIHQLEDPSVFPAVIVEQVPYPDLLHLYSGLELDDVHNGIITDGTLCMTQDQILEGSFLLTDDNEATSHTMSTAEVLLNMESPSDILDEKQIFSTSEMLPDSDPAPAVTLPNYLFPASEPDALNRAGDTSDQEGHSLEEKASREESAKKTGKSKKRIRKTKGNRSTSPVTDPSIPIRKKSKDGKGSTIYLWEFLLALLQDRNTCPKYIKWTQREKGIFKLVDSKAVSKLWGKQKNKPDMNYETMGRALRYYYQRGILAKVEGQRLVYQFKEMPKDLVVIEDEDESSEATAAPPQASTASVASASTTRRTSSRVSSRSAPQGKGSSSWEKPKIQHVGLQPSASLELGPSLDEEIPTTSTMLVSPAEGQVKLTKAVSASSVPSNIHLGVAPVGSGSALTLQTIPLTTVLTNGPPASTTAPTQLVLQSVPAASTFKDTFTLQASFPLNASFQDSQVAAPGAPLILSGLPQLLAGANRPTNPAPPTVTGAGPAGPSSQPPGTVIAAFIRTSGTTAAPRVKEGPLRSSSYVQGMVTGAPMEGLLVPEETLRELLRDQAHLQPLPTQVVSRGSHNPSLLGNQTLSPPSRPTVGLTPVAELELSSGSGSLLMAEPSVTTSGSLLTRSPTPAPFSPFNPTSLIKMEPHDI
The target of assay [6] is T3, ELK4 (Homo sapiens, UniProt P28324-2 1-405).
T3 sequence: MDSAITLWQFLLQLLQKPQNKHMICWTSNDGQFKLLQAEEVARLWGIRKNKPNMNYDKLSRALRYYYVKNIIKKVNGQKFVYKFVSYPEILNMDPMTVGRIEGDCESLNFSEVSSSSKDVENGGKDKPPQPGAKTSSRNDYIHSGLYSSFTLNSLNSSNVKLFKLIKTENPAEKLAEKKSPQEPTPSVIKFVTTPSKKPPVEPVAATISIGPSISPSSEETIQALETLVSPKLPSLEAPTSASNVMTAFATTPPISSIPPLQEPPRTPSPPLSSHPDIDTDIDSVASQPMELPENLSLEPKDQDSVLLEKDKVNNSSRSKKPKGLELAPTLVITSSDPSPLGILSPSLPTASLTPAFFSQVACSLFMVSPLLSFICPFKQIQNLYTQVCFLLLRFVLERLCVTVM
To be noted: protein: recombinant; tags: N-terminal GST; dsDNA, one strand shown. The method, boiled down:
as §1

Assay [7] deals with T4, ETV2 (Homo sapiens, UniProt O00321 1-342).
T4 sequence: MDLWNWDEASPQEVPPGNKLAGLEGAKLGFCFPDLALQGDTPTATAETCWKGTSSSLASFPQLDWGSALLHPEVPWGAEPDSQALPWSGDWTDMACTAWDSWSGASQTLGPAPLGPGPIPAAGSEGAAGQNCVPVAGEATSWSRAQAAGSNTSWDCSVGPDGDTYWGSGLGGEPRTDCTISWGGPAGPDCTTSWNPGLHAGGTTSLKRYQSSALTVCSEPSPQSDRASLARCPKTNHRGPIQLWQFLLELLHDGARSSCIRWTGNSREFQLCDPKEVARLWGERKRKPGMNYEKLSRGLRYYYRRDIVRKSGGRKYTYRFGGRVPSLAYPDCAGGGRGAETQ
As to conditions: protein: recombinant; tags: N-terminal GST; dsDNA, one strand shown. The method, boiled down: as §1

The target of assay [8] is T5, ELF3 (Homo sapiens, UniProt P78545 1-371).
T5 sequence: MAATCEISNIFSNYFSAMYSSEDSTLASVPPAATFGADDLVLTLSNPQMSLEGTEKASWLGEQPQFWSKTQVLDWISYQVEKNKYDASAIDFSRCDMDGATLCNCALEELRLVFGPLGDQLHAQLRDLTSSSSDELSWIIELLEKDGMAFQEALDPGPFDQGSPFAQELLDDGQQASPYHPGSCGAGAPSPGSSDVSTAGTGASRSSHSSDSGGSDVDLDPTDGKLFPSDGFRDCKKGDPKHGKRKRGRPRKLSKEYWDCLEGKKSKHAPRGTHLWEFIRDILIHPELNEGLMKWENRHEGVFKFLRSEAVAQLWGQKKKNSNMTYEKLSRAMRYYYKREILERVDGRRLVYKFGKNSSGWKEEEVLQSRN
As to conditions: protein: recombinant; tags: N-terminal GST; dsDNA, one strand shown. An outline of the steps:
as §1

For assay [9], the target named is CRX (Homo sapiens, UniProt O43186 1-299). To be noted: protein: recombinant; tags: N-terminal GST; dsDNA, one strand shown. An outline of the steps: as §1
Chain of CRX (O43186 whole entry): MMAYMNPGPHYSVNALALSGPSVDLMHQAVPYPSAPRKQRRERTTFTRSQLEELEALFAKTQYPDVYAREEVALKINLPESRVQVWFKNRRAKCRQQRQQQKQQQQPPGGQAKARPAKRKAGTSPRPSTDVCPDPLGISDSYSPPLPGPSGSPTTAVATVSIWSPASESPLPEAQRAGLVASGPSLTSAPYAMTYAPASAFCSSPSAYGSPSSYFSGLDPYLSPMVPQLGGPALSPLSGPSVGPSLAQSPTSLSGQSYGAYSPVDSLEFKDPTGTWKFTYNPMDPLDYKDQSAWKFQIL
Assay [10] has as its target ETV1 (Homo sapiens, UniProt P50549 1-477). As to conditions: protein: recombinant; tags: N-terminal GST; dsDNA, one strand shown. The method, boiled down: as §1
The target in assay [11] is T6, ERF (Homo sapiens, UniProt P50548 1-548).
T6 sequence: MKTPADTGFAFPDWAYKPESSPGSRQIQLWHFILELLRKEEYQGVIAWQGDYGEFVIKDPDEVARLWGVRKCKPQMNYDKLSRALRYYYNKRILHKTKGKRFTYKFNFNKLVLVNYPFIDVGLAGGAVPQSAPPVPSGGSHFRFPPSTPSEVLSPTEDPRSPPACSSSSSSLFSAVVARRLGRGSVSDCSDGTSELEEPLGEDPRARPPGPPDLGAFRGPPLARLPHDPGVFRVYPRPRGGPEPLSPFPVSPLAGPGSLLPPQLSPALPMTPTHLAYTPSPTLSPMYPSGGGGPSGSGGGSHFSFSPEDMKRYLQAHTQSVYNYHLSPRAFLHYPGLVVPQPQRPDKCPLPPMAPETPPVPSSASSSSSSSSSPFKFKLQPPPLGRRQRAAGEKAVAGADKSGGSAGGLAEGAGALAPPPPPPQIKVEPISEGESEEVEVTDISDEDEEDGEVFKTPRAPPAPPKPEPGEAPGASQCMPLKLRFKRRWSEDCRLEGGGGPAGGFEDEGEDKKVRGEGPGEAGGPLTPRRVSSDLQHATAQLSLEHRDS
As to conditions: protein: recombinant; tags: N-terminal GST; dsDNA, one strand shown. The method, boiled down: as §1

Assay [12] deals with T7, ETV3L (Homo sapiens, UniProt Q6ZN32 1-361).
T7 sequence: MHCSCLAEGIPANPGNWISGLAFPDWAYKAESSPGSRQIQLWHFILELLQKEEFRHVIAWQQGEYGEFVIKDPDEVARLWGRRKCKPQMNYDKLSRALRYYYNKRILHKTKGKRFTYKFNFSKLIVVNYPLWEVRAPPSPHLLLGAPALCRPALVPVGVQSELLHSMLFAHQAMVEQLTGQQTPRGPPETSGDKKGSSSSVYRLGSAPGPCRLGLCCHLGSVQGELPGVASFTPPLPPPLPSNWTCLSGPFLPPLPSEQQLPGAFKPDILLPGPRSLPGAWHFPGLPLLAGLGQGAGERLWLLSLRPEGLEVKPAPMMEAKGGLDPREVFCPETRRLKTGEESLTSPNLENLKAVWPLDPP
As to conditions: protein: recombinant; tags: N-terminal GST; dsDNA, one strand shown. The method, boiled down:
as §1

In assay [13] the target is T8, ETS2 (Homo sapiens, UniProt P15036 1-469).
T8 sequence: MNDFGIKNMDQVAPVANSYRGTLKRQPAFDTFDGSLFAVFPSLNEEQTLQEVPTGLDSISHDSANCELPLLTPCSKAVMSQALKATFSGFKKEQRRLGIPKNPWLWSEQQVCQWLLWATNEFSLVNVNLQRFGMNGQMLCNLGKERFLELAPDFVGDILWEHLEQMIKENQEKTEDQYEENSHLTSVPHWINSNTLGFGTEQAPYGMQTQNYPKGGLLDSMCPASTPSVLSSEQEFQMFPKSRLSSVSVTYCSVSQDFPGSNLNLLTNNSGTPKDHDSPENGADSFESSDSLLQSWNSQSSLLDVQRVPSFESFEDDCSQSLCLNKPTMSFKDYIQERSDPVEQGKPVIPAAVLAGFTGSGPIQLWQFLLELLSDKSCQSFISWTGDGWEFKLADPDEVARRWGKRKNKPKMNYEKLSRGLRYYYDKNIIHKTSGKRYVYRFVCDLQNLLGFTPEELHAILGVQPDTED
As to conditions: protein: recombinant; tags: N-terminal GST; dsDNA, one strand shown. An outline of the steps:
as §1

The target in assay [14] is T9, SPDEF (Homo sapiens, UniProt O95238 1-335).
T9 sequence: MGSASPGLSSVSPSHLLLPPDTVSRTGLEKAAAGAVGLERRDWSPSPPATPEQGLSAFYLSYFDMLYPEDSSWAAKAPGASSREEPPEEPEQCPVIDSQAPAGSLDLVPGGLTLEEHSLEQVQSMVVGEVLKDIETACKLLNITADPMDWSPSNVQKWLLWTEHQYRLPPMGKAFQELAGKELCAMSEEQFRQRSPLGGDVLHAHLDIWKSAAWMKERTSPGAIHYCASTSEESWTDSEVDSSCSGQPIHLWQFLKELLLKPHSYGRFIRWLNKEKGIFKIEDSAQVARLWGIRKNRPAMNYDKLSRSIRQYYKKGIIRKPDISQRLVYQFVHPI
As to conditions: protein: recombinant; tags: N-terminal GST; dsDNA, one strand shown. An outline of the steps: as §1

In assay [15] the target is T10, ETV7 (Homo sapiens, UniProt Q9Y603 1-341).
T10 sequence: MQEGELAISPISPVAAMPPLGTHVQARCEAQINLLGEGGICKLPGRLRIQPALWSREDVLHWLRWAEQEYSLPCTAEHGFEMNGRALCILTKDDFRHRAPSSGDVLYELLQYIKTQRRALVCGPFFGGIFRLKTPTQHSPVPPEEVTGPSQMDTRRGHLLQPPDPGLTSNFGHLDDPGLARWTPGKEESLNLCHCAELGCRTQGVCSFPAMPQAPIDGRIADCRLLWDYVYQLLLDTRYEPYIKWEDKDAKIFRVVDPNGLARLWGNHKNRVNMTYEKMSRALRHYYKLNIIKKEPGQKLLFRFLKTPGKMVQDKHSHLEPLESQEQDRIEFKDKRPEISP
As to conditions: protein: recombinant; tags: N-terminal GST; dsDNA, one strand shown. An outline of the steps:
as §1

In assay [16] the target is T11, ELF5 (Homo sapiens, UniProt Q9UKW6-2 1-255).
T11 sequence: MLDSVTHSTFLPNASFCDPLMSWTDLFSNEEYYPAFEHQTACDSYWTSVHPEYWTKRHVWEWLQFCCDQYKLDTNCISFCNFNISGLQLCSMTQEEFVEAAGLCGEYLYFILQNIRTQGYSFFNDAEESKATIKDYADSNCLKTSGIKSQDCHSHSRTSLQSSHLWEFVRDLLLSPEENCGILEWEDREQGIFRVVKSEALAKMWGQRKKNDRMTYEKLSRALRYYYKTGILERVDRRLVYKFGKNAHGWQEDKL
As to conditions: protein: recombinant; tags: N-terminal GST; dsDNA, one strand shown. An outline of the steps: as §1

For assay [17], the target named is T12, ETV3 (Homo sapiens, UniProt P41162-2 1-143).
T12 sequence: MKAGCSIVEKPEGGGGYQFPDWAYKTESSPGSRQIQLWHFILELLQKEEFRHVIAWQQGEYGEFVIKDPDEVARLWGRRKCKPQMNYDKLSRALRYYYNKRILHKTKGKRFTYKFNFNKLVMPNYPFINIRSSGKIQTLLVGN
As to conditions: protein: recombinant; tags: N-terminal GST; dsDNA, one strand shown. The method, boiled down:
as §1

The target in assay [18] is ETV6 (Homo sapiens, UniProt P41212 1-452). To be noted: protein: recombinant; tags: N-terminal GST; dsDNA, one strand shown. An outline of the steps:
as §1

Chain of HSF1 (Q00613 whole entry): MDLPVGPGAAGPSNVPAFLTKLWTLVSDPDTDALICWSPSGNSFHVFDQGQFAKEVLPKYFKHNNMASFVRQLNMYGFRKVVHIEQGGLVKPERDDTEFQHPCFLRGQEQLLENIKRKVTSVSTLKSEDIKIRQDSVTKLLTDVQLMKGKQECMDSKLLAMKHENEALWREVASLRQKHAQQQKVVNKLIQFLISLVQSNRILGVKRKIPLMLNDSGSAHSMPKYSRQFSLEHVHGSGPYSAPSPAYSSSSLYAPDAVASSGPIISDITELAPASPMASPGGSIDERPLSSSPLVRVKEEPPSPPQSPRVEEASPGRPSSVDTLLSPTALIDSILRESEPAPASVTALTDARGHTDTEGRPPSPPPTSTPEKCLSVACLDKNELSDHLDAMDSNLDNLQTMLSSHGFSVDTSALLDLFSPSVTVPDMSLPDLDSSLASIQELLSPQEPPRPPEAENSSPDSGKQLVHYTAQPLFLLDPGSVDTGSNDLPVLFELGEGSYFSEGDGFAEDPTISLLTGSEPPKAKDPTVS
Chain of ETV1 (P50549 whole entry): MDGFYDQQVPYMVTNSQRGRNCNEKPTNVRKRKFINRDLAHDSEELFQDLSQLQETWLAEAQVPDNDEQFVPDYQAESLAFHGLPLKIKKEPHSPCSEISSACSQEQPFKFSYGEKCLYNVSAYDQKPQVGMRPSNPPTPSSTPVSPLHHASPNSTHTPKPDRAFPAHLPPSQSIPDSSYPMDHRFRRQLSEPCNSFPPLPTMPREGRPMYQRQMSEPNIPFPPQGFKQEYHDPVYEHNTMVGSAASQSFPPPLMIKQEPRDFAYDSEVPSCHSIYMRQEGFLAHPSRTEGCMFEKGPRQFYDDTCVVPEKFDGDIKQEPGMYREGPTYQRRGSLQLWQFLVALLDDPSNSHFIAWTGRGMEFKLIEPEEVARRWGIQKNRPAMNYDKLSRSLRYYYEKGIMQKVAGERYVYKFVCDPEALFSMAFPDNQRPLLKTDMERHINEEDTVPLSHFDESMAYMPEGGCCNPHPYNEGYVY
Chain of ETV6 (P41212 whole entry): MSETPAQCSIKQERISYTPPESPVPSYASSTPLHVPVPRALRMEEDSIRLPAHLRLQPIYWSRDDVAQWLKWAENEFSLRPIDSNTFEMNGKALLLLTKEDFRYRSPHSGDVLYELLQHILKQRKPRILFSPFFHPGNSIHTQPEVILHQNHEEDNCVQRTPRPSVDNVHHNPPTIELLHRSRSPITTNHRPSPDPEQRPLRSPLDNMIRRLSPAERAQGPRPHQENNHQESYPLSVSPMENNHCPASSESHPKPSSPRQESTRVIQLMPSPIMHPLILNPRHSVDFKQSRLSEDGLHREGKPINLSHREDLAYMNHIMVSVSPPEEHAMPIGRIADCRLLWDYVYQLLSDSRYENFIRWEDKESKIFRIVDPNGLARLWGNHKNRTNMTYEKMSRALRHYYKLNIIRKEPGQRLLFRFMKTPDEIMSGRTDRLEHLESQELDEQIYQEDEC

In the case of CTACCT, the binding signal in assay [1] is 1.3 fold enrichment (6-mer frequency, TF over GST control); in [2], 1.36 fold enrichment (6-mer frequency, TF over GST control); in assay [3] it was 1.15 fold enrichment (6-mer frequency, TF over GST control); in [4], 1.38 fold enrichment (6-mer frequency, TF over GST control); in assay [5], 1.46 fold enrichment (6-mer frequency, TF over GST control); in [6], 1.36 fold enrichment (6-mer frequency, TF over GST control). Also, the binding signal is 1.54 fold enrichment (6-mer frequency, TF over GST control) in [7]; 1.18 fold enrichment (6-mer frequency, TF over GST control) in assay [8]; 1.23 fold enrichment (6-mer frequency, TF over GST control) in assay [9]; 1.54 fold enrichment (6-mer frequency, TF over GST control) in assay [10]; 1.74 fold enrichment (6-mer frequency, TF over GST control) in assay [11]; 1.53 fold enrichment (6-mer frequency, TF over GST control) in assay [12]. Besides, the binding signal in assay [13] is 1.45 fold enrichment (6-mer frequency, TF over GST control); in assay [14], 1.45 fold enrichment (6-mer frequency, TF over GST control); in assay [15] it was 1.22 fold enrichment (6-mer frequency, TF over GST control); in assay [16], 1.59 fold enrichment (6-mer frequency, TF over GST control); in [17] it was 1.44 fold enrichment (6-mer frequency, TF over GST control); in [18] it was 1.51 fold enrichment (6-mer frequency, TF over GST control).

The values above are taken from PMC7862700, “An all-to-all approach to the identification of sequence-specific readers for epigenetic DNA modifications on cytosine”.
